High-throughput results as filed in PubChem BioAssay.
An excerpt weighted towards active compounds, which were near 0.92% of everything screened.
RPL19A-GFP yeast – RPL19A-GFP expression modulators in yeast, primary screen, cell-based, S. cerevisiae, multiplex flow cytometry, MLPCN. AID 2025, 2009. S. cerevisiae RPL19A-GFP strain, 3 h; hits give low values. 330,000 tested, 0.3% active. percent response vs DMSO, % at 10 µM;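 active = percent response vs DMSO below 50%; inconclusive = fewer than 70 events counted for the yeast strain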;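 also: median channel GFP fluorescence of the barcoded RPL19A-GFP strain; lower means less RPL19A-GFP as with rapamycin TOR inhibition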
LAP4-GFP MLPCN – modulators of LAP4-GFP expression in yeast, primary screen, S. cerevisiae, multiplex flow cytometry, MLPCN library; 3 h; median GFP as percent of DMSO wells; GFP response vs DMSO, % at 10 µM; 320,000 tested, 0.34% active; AID 2023, 2009;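 active = GFP response vs DMSO above a set limit, about the screen mean plus 3 SD, cut at about 150% in these data; inconclusive = under 70 cell events counted for the yeast strain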
MEP2 TOR yeast – modulators of MEP2-GFP levels in yeast, primary screen, S. cerevisiae, multiplex flow cytometry, MLPCN library; GFP response vs DMSO, % at 10 µM; S. cerevisiae MEP2-GFP strain, 3 h; 100% = DMSO control level; 330,000 tested, 0.51% active; AID 2016, 2009;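 active = GFP response versus DMSO above a set limit, roughly screen mean plus 3 SD, cut at about 180% in these data; inconclusive = fewer than 70 cells counted for a yeast strain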;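 also: median GFP fluorescence of the barcode-gated MEP2-GFP cells per well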
AGP1 TOR yeast – modulators of AGP1-GFP expression in yeast TOR pathway, primary screen, cell-based, multiplex flow cytometry, S. cerevisiae, MLPCN library; GFP response vs DMSO, % at 10 µM; 3 h; GFP as percent of DMSO wells; 320,000 tested, 0.02% active;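 active = GFP response relative to DMSO above a set limit, near screen average plus 3 SD, cut at about 150% in these data; inconclusive = fewer than 70 cells counted for the yeast strain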;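 also: median GFP channel fluorescence of the gated AGP1 strain per well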
CIT2-GFP yeast – modulators of CIT2-GFP expression in yeast, primary screen, S. cerevisiae, GFP fusion, multiplex flow cytometry, MLPCN library | S. cerevisiae CIT2-GFP strain, 3 h; 100 means same as DMSO wells | GFP response vs DMSO, % at 10 µM | 320,000 tested, 0.065% active;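 active = GFP response relative to DMSO above a set limit, near the screen mean plus 3 SD, cut at about 150% in these data; inconclusive = Fewer than 70 cells measured for a yeast strain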;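 also: ratio of well median GFP fluorescence to mean of DMSO wells on the plate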
Numbers stand for hits; i = inactive; ? = inconclusive; nt = no result shown; [ ] = remark or other dose.

SMILES	RPL19A-GFP yeast	LAP4-GFP MLPCN	MEP2 TOR yeast	AGP1 TOR yeast	CIT2-GFP yeast
O=C(O)c1ccc(-c2ccc(/C=c3/sc4nc5ccccc5n4c3=O)o2)cc1Cl	28[may fluoresce violet]	i	783[may fluoresce violet]	?	?
COc1ccccc1NC(=O)/C(=C\c1cccs1)NC(=O)c1ccco1	i	i	i	i	i
COc1ccc(CC(NC(C)=O)C(=O)NC2CCN(C(=O)c3cc(OC)c(OC)c(OC)c3)CC2)cc1 (stereo unspecified)	i	i	i	i	i
CCOc1cccc(CN2CCN(CCCc3ccccc3)C(CCO)C2)c1O (stereo unspecified)	46[may fluoresce violet]	i	514[may fluoresce violet]	i	?
CCc1ccc(/C=C2\Oc3c(ccc(O)c3CN3CCN(CCO)CC3)C2=O)cc1	45.5[may fluoresce violet]	i	192.4[may fluoresce violet]	i	?
O=C(NNC1=NCCC1)c1cccc(Br)c1	i	173.8	i	i	i
CC(C)c1nc(SCC(=O)Nc2c[nH]c(=O)[nH]c2=O)c2cnn(-c3ccccc3)c2n1	i	i	i	i	i
CCN(CC)c1ccc(C(=O)N/N=C(\C)c2ccc(O)cc2)cc1	i	i	i	i	i
O=C(Nc1nccs1)C(c1ccccc1)N1CCCCC1 (stereo unspecified)	i	i	186	i	i
Cc1noc2ncnc(Sc3ccc(Br)cc3)c12	i	163	i	i	i
Cc1cc(Oc2ccccc2)nc(NCc2ccccc2)n1	i	i	i	i	i
CCN(CC)CCn1c(NS(=O)(=O)c2ccc(C)cc2)nc2ccccc21	i	i	i	i	i
CS(=O)(=O)N1CCN(c2nnc(-c3ccccc3)c3ccccc23)CC1	i	i	230[may fluoresce violet]	?	?
CCCCCCCCCCCC(=O)N1CC(=O)NC(=O)C1	i	i	i	i	i
COc1ccc(CNC(=O)C(CC(C)C)NC(=O)c2ccccc2C)cc1 (stereo unspecified)	i	i	200[may fluoresce violet]	i	?
COc1cc2c(C(=O)N3CCN(C4CCCCC4)CC3)cn(CC(C)C)c(=O)c2cc1OC	49[may fluoresce violet]	i	201[may fluoresce violet]	i	?
CCOc1ccccc1NC(=O)NCc1cccnc1	18[may fluoresce violet]	i	271[may fluoresce violet]	?	?
COC(=O)c1cc2n(n1)CCN(Cc1ccc(C)cc1)C2=O	i	i	205.4[may fluoresce violet]	?	?
CN1CCc2c(sc3c2C(=O)NC(c2ccccc2)N3)C1 (stereo unspecified)	i	i	i	i	i
O=c1[nH]c(NCc2ccccc2)nc2c1CCC2	i	i	i	i	i
CC(=O)NC1(C(F)(F)F)C(=O)Nc2c1c(=O)[nH]c(=O)n2-c1ccccc1 (stereo unspecified)	i	i	i	i	i
O=C(O)c1ccc(Cl)c(S(=O)(=O)Nc2ccccc2C(=O)Nc2ccc(Cl)cc2)c1	i	i	i	i	i
O=C(c1cc2c(=O)n3ccccc3nc2s1)N1CCc2ccccc2C1	i	i	i	i	i
CC1(C)NS(=O)(=O)Oc2ccccc21	i	i	i	i	i
CCN1CCN(C2=C(NS(=O)(=O)c3ccccc3)C(=O)c3ccccc3C2=O)CC1	37.8[may fluoresce violet]	i	249.6[may fluoresce violet]	?	?
SMILES	RPL19A-GFP yeast	LAP4-GFP MLPCN	MEP2 TOR yeast	AGP1 TOR yeast	CIT2-GFP yeast
CC1(C)CC(=O)C2=C(C1)NC(=O)NC2c1ccccc1 (stereo unspecified)	i	i	i	i	i
Cc1ccc(CO/N=C/c2c(O)cc(C)oc2=O)cc1	i	164	i	i	i
COC(=O)c1cc(S(=O)(=O)C(C)C)c(S(C)=O)s1 (stereo unspecified)	32[may fluoresce violet]	i	435[may fluoresce violet]	?	?
Cc1cc(OCc2cc(C(=O)N(C)C3CCOC3)no2)cc(C)c1Cl (stereo unspecified)	27.2[may fluoresce violet]	i	i	?	?
COc1ccc(N(CC(=O)N/N=C/c2cc(OC)ccc2OC)S(=O)(=O)c2ccccc2)cc1	i	i	185	i	i
Cc1c(NC(=O)c2cc3nc(-c4ccc(Cl)cc4)cc(C(F)(F)F)n3n2)c(=O)n(-c2ccccc2)n1C	46[may fluoresce violet]	i	i	i	i
O=C(OCc1ccccc1F)c1cnc(Cl)c(Cl)c1	i	i	i	i	i
COc1ccccc1OCC(=O)Nc1ccc(S(=O)(=O)Nc2onc(C)c2C)cc1	46[may fluoresce violet]	i	311[may fluoresce violet]	?	?
Cc1nc2c(-c3ccc(F)cc3)cnn2c(N)c1-c1ccccc1	i	165	i	i	i
Nc1nccc(-c2cccs2)n1	i	i	i	i	i
COc1ccccc1C(=O)NC(=O)COC(=O)c1oc2ccccc2c1C	i	i	i	i	i
CN(C)c1ccc(/C=N/NC(N)=S)cc1[N+](=O)[O-]	i	i	i	i	i
COc1ccc2cc(C(N)=O)c(=Nc3ccc(C)cc3)oc2c1	i	i	i	i	i
O=c1c2c(-c3cccs3)csc2ncn1/N=C/c1ccccn1	i	156	i	i	i
Cc1cccc(N2CCN(c3ccc4cc(S(=O)(=O)N5CCCCC5)ccc4n3)CC2)c1C	27.3[may fluoresce violet]	i	i	i	?
C=C(C)c1ccccc1	i	i	i	i	i
Cc1nc(NC(=O)c2ccc(Cl)cc2)sc1-c1csc(Nc2cccc(F)c2)n1	i	i	i	i	i
O=C(Nc1ccc(Cl)cc1)C1CC=CCC1C(=O)OCC(F)(F)C(F)F (stereo unspecified)	37[may fluoresce violet]	i	266[may fluoresce violet]	i	?
CC1(C)OC(=O)C(=Cc2ccc(-c3ccc(Cl)c(C(=O)O)c3)o2)C(=O)O1	i	i	i	i	i
COc1cc(C(=O)ON=C2C3CC4CC(C3)CC2C4)cc(OC)c1OC	i	155	i	i	180
c1ccc(Nc2nc(-c3ccccn3)cs2)cc1	i	i	i	i	i
CN(/N=C/c1ccc(Br)o1)C1=NS(=O)(=O)c2ccccc21	i	i	i	i	i
N=c1c(C(=O)NCC2CCCO2)cc2c(=O)n3ccccc3nc2n1C1CCCCC1 (stereo unspecified)	45	i	i	i	i
Clc1ccc(-c2csc(N/N=C/c3ccco3)n2)cc1	26[may fluoresce violet]	i	596[may fluoresce violet]	?	?
CCc1c(O)nc(SCc2ccccc2)n(C(C)CC)c1=O (stereo unspecified)	16.3[may fluoresce violet]	i	209.6[may fluoresce violet]	?	?
SMILES	RPL19A-GFP yeast	LAP4-GFP MLPCN	MEP2 TOR yeast	AGP1 TOR yeast	CIT2-GFP yeast
c1cc2c(cc1C1CCCCC1)c1c3n2CCCNC3CCC1 (stereo unspecified)	i	188	i	i	i
COc1ccccc1N1CCN(CC(=O)Nc2ccccc2C(=O)NC(C)c2ccccc2)CC1 (stereo unspecified)	i	i	i	i	i
COc1cccc(-c2cc(C(F)(F)F)n3nc(C(=O)Nc4c(C)n(C)n(-c5ccccc5)c4=O)cc3n2)c1	i	i	i	i	i
COc1ccc(N(CC(=O)N/N=C/c2ccc(OC)cc2OC)S(=O)(=O)c2ccccc2)cc1	i	i	i	i	i
COc1ccc(/C=N/Nc2nc(-c3cccnc3)nc3ccccc23)cc1OC	i	185.2	i	i	i
CCc1cccc(C)c1NC(=O)CC1Oc2ccc(C)cc2NC1=O (stereo unspecified)	i	i	202.8	i	153.3
